DT40 TDP1 CPT: DT40-hTDP1 cell growth loss with CPT. chicken DT40 Tdp1-/-;hTDP1 cells + 20 nM CPT, ATP luminescence, 48 h. Potency, µM (highest dose often 46.2 µM), without a hit: at the top dose activity change, negative = growth inhibition, actives largely listed as inhibitors. 12% of 420,000 active; also: potency is read from the fitted curve at half-maximal effect; nearly all actives have a fitted effect of over 55% in size
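Chicken DT40 Tdp1-/- cells complemented with human TDP1, 400 cells/well, exposed to compounds plus 20 nM camptothecin for at least 48 h at 37 C; viability read as ATP content by CellTiter-Glo luminescence.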
TDP1 cell noCPT: qHTS for Inhibitors of human tyrosyl-DNA phosphodiesterase 1 (TDP1): qHTS in cells in absence of CPT. DT40 Tdp1-/- hTDP1 cells, no CPT, ATP luminescence, 48 h. Potency, µM (titrated, usually from 46.2 µM), inactives show at the highest dose activity change, negative = growth inhibition, hits mostly inhibitors. 15% of 420,000 active. AID 686978, 2013; also: potency is read from the fitted curve at half-maximal effect; nearly all actives have a fitted effect of over 55% in size
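A cellular qHTS used chicken DT40 cells lacking endogenous Tdp1 but carrying stably transfected human TDP1. Compounds were applied without camptothecin, and cell growth kinetics were judged by ATP-dependent luminescence after ≥48 hr.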
TDP1 inh: inhibitors of human tyrosyl-DNA phosphodiesterase TDP1 | 0.28% of 350,000 active | Potency, µM (top dose mostly 130 µM), inactives show at the highest dose activity change, negative = inhibition, hits mostly inhibitors | Q9NUW8 | recombinant TDP1, AlphaScreen DNA substrate cleavage; also: potency is read from the fitted curve at half-maximal effect; nearly all actives have a fitted effect of over 40% in size
Target sequence (Q9NUW8 whole entry, looked up): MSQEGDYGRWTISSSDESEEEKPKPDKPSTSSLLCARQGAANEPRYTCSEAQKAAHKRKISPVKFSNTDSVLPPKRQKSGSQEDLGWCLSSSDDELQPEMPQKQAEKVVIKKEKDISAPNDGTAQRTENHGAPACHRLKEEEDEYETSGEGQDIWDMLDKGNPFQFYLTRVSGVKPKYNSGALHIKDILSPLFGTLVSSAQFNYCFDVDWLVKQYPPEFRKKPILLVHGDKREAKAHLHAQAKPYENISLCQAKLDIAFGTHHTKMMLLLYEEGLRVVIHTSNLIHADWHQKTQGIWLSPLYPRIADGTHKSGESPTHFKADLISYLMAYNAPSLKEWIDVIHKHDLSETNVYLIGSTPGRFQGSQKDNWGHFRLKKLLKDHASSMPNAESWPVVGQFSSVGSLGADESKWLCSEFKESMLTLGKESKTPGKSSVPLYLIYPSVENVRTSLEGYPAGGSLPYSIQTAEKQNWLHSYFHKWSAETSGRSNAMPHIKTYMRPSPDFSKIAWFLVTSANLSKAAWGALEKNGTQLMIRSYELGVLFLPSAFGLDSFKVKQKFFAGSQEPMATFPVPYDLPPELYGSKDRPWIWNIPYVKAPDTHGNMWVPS
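Recombinant E. coli-expressed Tdp1 (1 nM) preincubated with compound 15 min at RT, then 5'-biotin/3'-phosphotyrosine-FITC DNA substrate (15 nM) added for 5 min. AlphaScreen beads (10 ug/ml) added, 10 min RT; tyrosine-FITC cleavage read as signal loss.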
ELG1 DNA repair: blocks ELG1-dependent DNA repair in HEK293T cells. HEK293T ELG1-luciferase reporter, luminescence, 16 h; DNA damage induced by 5-fluorouridine. Potency, µM (highest dose often 46.1 µM), for the others: top-dose activity change, negative = inhibition, most hits filed as inhibitors. 2.3% of 330,000 active; also: potency is read from the fitted curve at half-maximal effect; nearly all actives have a fitted effect of over 55% in size
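Reporter activity after DNA damage by 5-fluorouridine is monitored. Compound-treated cells incubate 16 hr at 37 °C, then ONE-Glo is added for 30 min before luminescence reading.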
IL-1B inflam inh: blocks inflammasome-driven IL-1 beta release; THP-1 LPS/ATP IL-1B secretion, AlphaLISA, 16 h; active compounds read low; activity change, % at 57.5 µM; 4.7% of 360,000 active; AID 743279; in the data active = activity change below about -50%; inconclusive = mostly about -30% to -49%
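Secreted IL-1B measured by AlphaLISA bead assay after 16 h compound exposure of THP-1 cells; compounds (final up to 57.5 uM) added 1 h before LPS (250 ng/mL) and ATP (1.25 mM) stimulation; lower signal means less secretion.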
Giardia killer: Giardia lamblia killing. activity change, % at 7.66 µM, hits read low. AID 540267. 0.15% of 340,000 active. Giardia lamblia trophozoite viability; in the data active = activity change below about -80%; inconclusive = between about -30% and that limit;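 also: parasites exposed to compound for two days anaerobically before the ATP read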
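Viability, read as ATP luminescence: trophozoites at 100 cells/well, compound added, 48 hrs anaerobic at 37 deg C, then 15-30 min room-temperature development before reading.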
The depositor's hits bear a star; i = inactive; ? = inconclusive; nt = not tested or not shown; [ ] = another dose, or the depositor's remark. In the library only some 19% were active in any assay of this set; here they are far more common. Unless noted, calls follow the shape of the dose curve; as a rule, active = well fitted curve in the direction sought with a large enough effect; inconclusive = small, poorly fitted or top-dose-only effect, or another doubt; inactive = no such curve, though single readings can be large; an effect the other way counts as inactive or inconclusive. % is scaled to controls: 0 for no effect and ±100 for the full control effect.

SMILES | DT40 TDP1 CPT | TDP1 cell noCPT | TDP1 inh | ELG1 DNA repair | IL-1B inflam inh | Giardia killer
c1ccc(-c2nc3nc4ccccc4nc3n2CC2CCCO2)cc1 (centres undefined) | ? | 14.6µM* | nt | 0.0% | -3.2 | -6.0
COCCCNc1oc(/C=C/c2cc(OC)c(OC)c(OC)c2)nc1C#N | ? | 23.1µM* | -2.3% | nt | nt | nt
Cc1ccc(NS(=O)(=O)c2cccc(C(=O)N3CCCCC3)c2)cc1 | -25.6% | ? | -0.4% | -32.5% | 21.8 | -2.1
COc1ccc(-c2oc3cc(O[C@@H]4OC(CO)C(O)C(O)C4O)c(OC)c(O)c3c(=O)c2OC)cc1O (some centres undefined) | ? | 14.6µM* | 0.6%[56.1 µM] | nt | nt | nt
O=C(NNc1c2ccccc2nc2ccccc12)C(O)c1ccccc1 (centres undefined) | ? | ? | 8.8% | -2.4% | ? | -27.0
CC(=O)Nc1ccc(S(=O)(=O)NCC2CCC(C(=O)NCCc3ccc(C)cc3)CC2)cc1 (centres undefined) | -2.8% | -10.4% | 2.8% | nt | nt | nt
COc1ccc(CCN2C(=O)c3[nH]nc(-c4ccccc4O)c3C2c2cccc(O)c2)cc1OC (centres undefined) | -0.5% | ? | 1.0% | 18.4µM* | -29.4 | -9.7
Cn1c(N2CCN(C(=O)NCc3ccccc3)CC2)nc2ccccc21 | ? | -20.6% | 0.0% | 0.3% | -3.1 | -27.8
CC1CCc2nc3ncn(Cc4ccccc4F)c(=O)c3cc2C1 (centres undefined) | ? | ? | -0.6% | nt | nt | nt
O=C(N/N=C/c1cc(Br)c(Br)o1)c1cccnc1 | 16.4µM* | 18.4µM* | -5.4% | -13.9% | 6.1 | -4.0
CCc1cccc(NC(=O)Cn2c(-c3ccc(F)cc3)cc(C(C)=O)c2C)c1 | 13µM* | 16.4µM* | 0.9% | nt | nt | nt
O=C(NNC(=O)c1cc(Br)ccc1Cl)c1csc(N2CCOCC2)n1 | -0.6% | 1.5% | 4.4% | 2.1% | i | 8.1
CCCCCNC(=O)c1cn(CC)c2cc(N3CCN(C)CC3)c(F)cc2c1=O | -2.0% | ? | nt | 0.5% | -84.9* | -8.9
CCCCN1C(=O)C(CC(=O)NC(c2ccccc2)c2ccccc2)CC(C(=O)N(C(C)C)C(C)C)=C1C (centres undefined) | 23.1µM* | 20.6µM* | nt | nt | -29.0 | nt
COc1cccc(/C=N/NC(=O)c2cc3c(OC)ccc(OC)c3[nH]2)c1O | 6.51µM* | 4.11µM* | nt | 3.66µM* | 80.4 | 4.7
Cc1ccc(NC(=O)c2ccccc2[N+](=O)[O-])nc1 | ? | ? | 7.9% | -4.8% | 3.6 | -0.5
CCCCCCCCCCCCC/C=C/[C@@H](O)[C@H](CO)NC(=O)CCCCCCCCCCCCCCC | -3.5%[4.12 µM] | 0.1%[4.12 µM] | 7.3% | nt | nt | nt
Cc1nonc1NC(=O)CSc1nnnn1-c1ccccc1 | 9.2% | -10.3% | 0.0% | -2.7% | -27.1 | 20.3
COc1ccc(N2C(=O)C(Cl)=C(Nc3ccc(OC)cc3OC)C2=O)cc1 | 2.5% | ? | 4.6% | 20.6% | -6.0 | 1.9
CCCCNC(=S)N/N=C/c1cccc(OCC)c1O | 1.16µM* | 2.06µM* | 5.0% | ? | -3.0 | -20.6
CSc1ccc(CCNC(=O)c2cc3n(n2)CCCN(Cc2ccc(C)cc2)C3=O)cc1 | 5.8µM* | ? | -6.2% | nt | nt | nt
COc1ccc(-c2cn3nc(N4CCC(C(=O)Nc5cc(Cl)ccc5OC)CC4)sc3n2)cc1 | ? | ? | 3.7% | nt | nt | nt
COc1ccc(C(=O)N2CCOCC2c2cc(C(=O)NCc3ccccc3)no2)cc1 (centres undefined) | -6.0% | -7.8% | nt | nt | 7.7 | nt
Cc1noc(C)c1COC(=O)c1ccc2c(c1)OCO2 | 11.6% | -7.1% | -1.0% | ? | 1.9 | -23.4
CC(NC(=O)C1CCN(C(=O)c2ccc(-n3ccc4ccccc43)s2)CC1)c1ccccc1 (centres undefined) | ? | 18.4µM* | 5.3% | nt | nt | nt
SMILES | DT40 TDP1 CPT | TDP1 cell noCPT | TDP1 inh | ELG1 DNA repair | IL-1B inflam inh | Giardia killer
CC12CC(NC(=O)N1c1cccc(C(=O)NCc3ccc4c(c3)OCO4)c1)c1cc(Cl)ccc1O2 (centres undefined) | 18.4µM* | 18.4µM* | 5.3% | ? | ? | 5.3
Cc1ccc(OCC(=O)NNC(=O)C2CSC3(C)CCC(=O)N23)cc1C (centres undefined) | 5.4% | 5.1% | 0.3% | -5.2% | -2.8 | -2.9
COc1cccc(N2CCN(C(=O)CCc3c(C)nc4c(c3C)c(=O)n(C)c(=O)n4C)CC2)c1 | -8.8% | ? | 6.9% | nt | nt | nt
CC(C)S(=O)(=O)CC(=O)c1ccc(Cl)cc1 | 3.2% | 2.9% | 2.4% | 1.1% | 9.4 | 40.2
COC(=O)CC(NC1CCN(c2nc(C)c3cc4c(cc3n2)CCC4)CC1)C(=O)OC (centres undefined) | 14.4%[9.04 µM] | 2.3% | nt | nt | nt | nt
COc1ccccc1C(=O)N(c1ccc(C)cc1)S(=O)(=O)c1ccc(Cl)cc1 | ? | ? | -0.4%[12.3 µM] | nt | nt | nt
Cc1ccc2cc(CN(CC3CCCO3)C(=S)Nc3ccccc3)c(=O)[nH]c2c1 (centres undefined) | ? | 14.6µM* | 3.6% | ? | ? | 21.6
CC(=O)c1c(C)[nH]c(C(=O)CN2CCN(S(=O)(=O)c3ccccc3[N+](=O)[O-])CC2)c1C | 20.6µM* | 13µM* | 3.3% | ? | -7.0 | 10.5
COc1cc(C2c3[nH]c4ccccc4c3C[C@H]3C(=O)N(CCO)CC(=O)N23)cc(OC)c1OC (some centres undefined) | ? | 20.6µM* | nt | -11.0% | 39.2 | -13.0
NC(=O)CSC1=Nc2ccccc2C2=NC(CC(=O)NCc3cccs3)C(=O)N12 (centres undefined) | -8.4% | -5.2% | -4.0% | -3.3% | 22.6 | ?
CCOC(=O)c1cnc2c(C(F)(F)F)cccc2c1N1CCN(C)CC1 | -7.9% | -23.0% | nt | 1.8% | -12.4 | 13.3
Cc1ccc(C(=O)N2CCN(c3ncccn3)CC2)cc1 | -0.6% | 11.5% | nt | 3.3% | -7.9 | -12.8
Cc1ccc(NC(=O)Cc2nn(C)c(=O)c3ccccc23)cc1F | 2.31µM* | 2.59µM* | 1.0% | ? | -22.6 | 8.4
CCN(CC)C(=O)C1=C(C)N(Cc2ccc(C(C)(C)C)cc2)C(=O)C(CC(=O)NC(c2ccccc2)c2ccccc2)C1 (centres undefined) | 13µM* | 11.6µM* | nt | nt | ? | nt
Cc1ccc(CCNC(=O)c2ccc(CNS(=O)(=O)c3ccccc3)cc2)cc1 | 6.51µM* | 5.8µM* | -2.3% | nt | nt | nt
CCN(CC)c1ccc(NC(=O)c2cnn3c(C(F)F)cc(-c4ccccc4)nc23)cc1 | ? | 13µM* | -1.1% | nt | nt | nt
O=C(c1ccc([N+](=O)[O-])cc1)N1CCSC1c1ccc(Br)cc1 (centres undefined) | ? | 18.4µM* | 6.1% | -2.5% | -6.3 | 3.3
COc1cc(C2C(C#N)=C(N)OC3=C2C(=O)CC(C)(C)C3)c([N+](=O)[O-])cc1OC (centres undefined) | 1.2% | -12.0% | -3.9% | 18.7% | 8.0 | 6.4
CCOc1ccccc1C(=O)N1CCN(C(c2ccccc2)c2ccccc2)CC1 | ? | ? | -1.0% | -0.4% | -83.3* | -12.5

Bioassay records: PubChem BioAssay, National Center for Advancing Translational Sciences (NCATS)
